Experimental data published in PubChem BioAssay (EPA / NIEHS).
Activity calls are given as the source filed them. The calls were made as follows: active = hit-call score of the fitted dose curve at least 0.9, where 1 is the maximum; inactive = score below 0.9.

What was measured:
[1] = target: Transcription factor E2F1 (Homo sapiens) (UniProt Q01094); test: ATG_E2F_CIS: Attagene CIS-FACTORIAL HepG2 Assay for human E2F Transcription Factor 1 (AID 2282935); conditions: HepG2 Attagene cis-reporter, E2F reporter RNA transcripts; actives raise or lower the signal
In short: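 Endogenous E2F1 activity read through cis-promoter reporter units transfected into HepG2. After 24 h compound treatment, reporter mRNA measured by RT-PCR, HpaI digestion and capillary electrophoresis. Bidirectional fit versus DMSO.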

[2] = ATG_E_Box_CIS: Attagene CIS-FACTORIAL HepG2 Assay for human Enhancer Box (E-box) (AID 2282936); conditions: HepG2 E-box cis-reporter transcription, actives raise or lower the signal
In short: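 HepG2 cells transiently transfected with multiplexed cis-element reporter units, dosed 24 h; reporter mRNA quantified by RT-PCR, 6-FAM labelling, HpaI digestion and capillary electrophoresis. E-box (USF1) signal fitted bidirectionally vs DMSO.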

[3] = ATG_M_61_CIS: Attagene CIS-FACTORIAL HepG2 Assay for M61 Transcription Factor (Internal Marker) (AID 2282937); conditions: HepG2 Attagene CIS-FACTORIAL M61 internal marker reporter; actives raise or lower the signal
In short: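 HepG2 cells transiently transfected with cis-element-driven multiple reporter transcription units, dosed for 24 h. Reporter mRNA measured by RT-PCR, 6-FAM primer-extension labelling, HpaI digestion and capillary electrophoresis; bidirectional fit versus DMSO baseline.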

[4] = ATG_EGR_CIS: Attagene CIS-FACTORIAL HepG2 Assay for human Early Growth Response 1 (EGR1) (AID 2282938); conditions: HepG2 Attagene CIS-FACTORIAL EGR reporter mRNA; actives raise or lower the signal
In short: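 HepG2 cells transiently transfected with cis-promoter-driven multiplexed reporter transcription units; reporter mRNA measured 24 h after compound dosing by RT-PCR, 6-FAM primer extension, HpaI digestion and capillary electrophoresis. Bidirectional fit versus DMSO baseline.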

[5] = ATG_M_19_CIS: Attagene CIS-FACTORIAL HepG2 Assay for M19 Transcription Factor (Internal Marker) (AID 2282939); conditions: HepG2 Attagene CIS-FACTORIAL M19 internal marker reporter; actives raise or lower the signal
In short: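 In this multiplexed cell assay, transiently transfected HepG2 reporter units report endogenous transcription-factor activity; after 24 hours of treatment, labelled reporter cDNA fragments are quantified by capillary electrophoresis and fitted bidirectionally against DMSO.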

[6] = ATG_ERE_CIS: Attagene CIS-FACTORIAL HepG2 Assay for Estrogen Response Element (ERE) (AID 2282940); conditions: HepG2 ERE cis-reporter, Attagene RNA transcript; actives raise or lower the signal
In short: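 Measuring endogenous transcription factor output, the assay doses transfected HepG2 cells for 24 hours and quantifies reporter transcripts by fluorescent RT-PCR and capillary electrophoresis, with DMSO as baseline.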

[7] = ATG_Ets_CIS: Attagene CIS-FACTORIAL HepG2 Assay for human Erythroblast Transformation Specific (ETS) (AID 2282941); conditions: HepG2 ETS cis-reporter transcription, actives raise or lower the signal
In short: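 HepG2 cells transfected with multiple cis-regulated reporter units measuring endogenous ETS-driven transcription, 24 h after dosing. Reporter mRNA quantified by RT-PCR with capillary electrophoresis; bidirectional fit relative to DMSO.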

[8] = target: Hepatocyte nuclear factor 3-beta (Homo sapiens) (UniProt Q9Y261); test: ATG_FoxA2_CIS: Attagene CIS-FACTORIAL HepG2 Assay for human Forkhead box A2 (FOXA2) (AID 2282942); conditions: HepG2 cis-reporter transcription factor activity, 24 h; actives raise or lower the signal
In short: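 HepG2 cells transiently transfected with multiple cis-regulated reporter transcription units, dosed for 24 h. Reporter mRNA measured by RT-PCR, 6-FAM labelling, HpaI digestion and capillary electrophoresis; bidirectional fitting against DMSO baseline.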

[9] = ATG_FoxO_CIS: Attagene CIS-FACTORIAL HepG2 Assay for human Forkhead box O (FoxO) (AID 2282943); conditions: HepG2 Attagene cis-reporter, FoxO element, mRNA; actives raise or lower the signal
In short: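 HepG2 cells transiently transfected with cis-element-driven reporter units report endogenous FoxO activity. After 24 h chemical exposure, reporter mRNA quantified by RT-PCR, fluorescent labeling, HpaI digestion and capillary electrophoresis; bidirectional fit versus DMSO.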

[10] = ATG_GATA_CIS: Attagene CIS-FACTORIAL HepG2 Assay for human GATA Binding Protein (AID 2282944); conditions: HepG2 GATA cis-element reporter, Attagene multiplex mRNA; actives raise or lower the signal
In short: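 Measures endogenous transcription factor-driven reporter mRNA in HepG2 cells transiently carrying cis-regulated constructs. 24 h dosing; RNA via oligo(dT) reverse transcription, PCR, HpaI digestion, capillary electrophoresis; fitted relative to DMSO.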

[11] = ATG_GLI_CIS: Attagene CIS-FACTORIAL HepG2 Assay for human Zinc Finger Protein GLI1 (AID 2282945); conditions: HepG2, Attagene cis-factorial reporter mRNA, GLI element; actives raise or lower the signal
In short: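 Transiently transfected HepG2 cells report endogenous transcription factor activity via cis-element-driven reporter units. After 24 h compound exposure, reporter mRNA was measured by RT-PCR with capillary electrophoresis; bidirectional fitting against DMSO baseline.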

[12] = target: Bile acid receptor (Homo sapiens) (UniProt Q96RI1); test: ATG_IR1_CIS: Attagene CIS-FACTORIAL HepG2 Assay for human Nuclear Receptor Subfamily 1 Group H Member 4 (NR1H4), IR1 submotif (AID 2282946); conditions: IR1 reporter transcription, actives raise or lower the signal
In short: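 HepG2 cells transiently transfected with multiple cis-promoter-driven reporter units to measure endogenous transcription factor activity; 24 h exposure. Reporter mRNA read by RT-PCR, FAM labelling, HpaI digestion and capillary electrophoresis. Bidirectional fit versus DMSO.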

[13] = ATG_GRE_CIS: Attagene CIS-FACTORIAL HepG2 Assay for human Glucocorticoid Response Elements (GRE) (AID 2282947); conditions: HepG2 GRE cis-reporter, Attagene multiplex mRNA; actives raise or lower the signal
In short: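 Transiently transfected HepG2 cells carrying GRE cis-reporter units (endogenous TF activity) dosed 24 h; reporter mRNA quantified by RT-PCR, 6-FAM labelling, HpaI digestion and capillary electrophoresis. Bidirectional fit versus DMSO baseline.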

[14] = ATG_ISRE_CIS: Attagene CIS-FACTORIAL HepG2 Assay for human Interferon Regulatory Factor 1 (IRF1) binding to an Interferon-Stimulated Response Element (ISRE) (AID 2282948); conditions: HepG2 ISRE cis-reporter (Attagene), mRNA transcription readout; actives raise or lower the signal
In short: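 Transiently transfected HepG2 cells carrying cis-element reporter units, dosed 24 hours. Reporter mRNA quantified by RT-PCR, fluorescent primer extension, HpaI digestion and capillary electrophoresis. Bidirectional fitting relative to DMSO.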

[15] = ATG_M_32_CIS: Attagene CIS-FACTORIAL HepG2 Assay for M32 Transcription Factor (Internal Marker) (AID 2282949); conditions: HepG2 Attagene cis-factorial M32 reporter, mRNA; actives raise or lower the signal;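 also: background control marker of the multiplexed CIS panel rather than a real target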
In short: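 HepG2 cells transiently transfected with multiplexed cis-regulated reporter units, dosed 24 h. Reporter mRNA quantified by RT-PCR, 6-FAM labelling, HpaI digestion and capillary electrophoresis; bidirectional fit vs DMSO.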

[16] = ATG_M_06_CIS: Attagene CIS-FACTORIAL HepG2 Assay for M06 Transcription Factor (Internal Marker) (AID 2282950); conditions: HepG2 Attagene CIS-FACTORIAL M06 internal marker reporter; actives raise or lower the signal
In short: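 One of many multiplexed endpoints: HepG2 reporter mRNA after 24 h dosing, detected by RT-PCR and capillary electrophoresis fluorescence; gain or loss of signal analysed against DMSO.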

[17] = target: Hypoxia-inducible factor 1-alpha (Homo sapiens) (UniProt Q16665); test: ATG_HIF1a_CIS: Attagene CIS-FACTORIAL HepG2 Assay for human Hypoxia Inducible Factor 1 (HIF1A) (AID 2282951); conditions: HepG2 Attagene cis-factorial HIF1a reporter transcription; actives raise or lower the signal
In short: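 HepG2 cells transiently transfected with multiplexed cis-promoter reporter units; reporter mRNA read 24 h after dosing by RT-PCR, 6-FAM primer-extension labelling, HpaI digestion and capillary electrophoresis. Bidirectional fit versus DMSO baseline.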

[18] = target: Hepatocyte nuclear factor 6 (Homo sapiens) (UniProt Q9UBC0); test: ATG_HNF6_CIS: Attagene CIS-FACTORIAL HepG2 Assay for human Hepatocyte Nuclear Factor 6 (HNF6) (AID 2282952); conditions: HepG2 Attagene cis-factorial HNF6 reporter transcription; actives raise or lower the signal
In short: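 HepG2, transient MRTU transfection (cis promoters); 24 h chemical exposure; total RNA → oligo(dT) RT → PCR → 6-FAM labelling → HpaI cut → CE; bidirectional fit vs DMSO.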

[19] = target: Heat shock factor protein 1 (Homo sapiens) (UniProt Q00613); test: ATG_HSE_CIS: Attagene CIS-FACTORIAL HepG2 Assay for human Heat Shock Transcription Factor 1 (HSE) (AID 2282953); conditions: HepG2 HSE cis-reporter, Attagene RNA transcription; actives raise or lower the signal
In short: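 Using HepG2 with transfected cis-driven reporter constructs, compound effects on endogenous factor activity are scored as reporter mRNA change at 24 h. Detection: RT-PCR, HpaI digestion, capillary electrophoresis; bidirectional fitting to DMSO.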

[20] = ATG_MRE_CIS: Attagene CIS-FACTORIAL HepG2 Assay for human Metal Responsive Element (MRE) (AID 2282954); conditions: HepG2 MRE cis-reporter transcription, Attagene multiplex; actives raise or lower the signal
In short: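 HepG2 cells transiently transfected with cis-element-driven reporter units; mRNA measured 24 h after dosing. Reporter transcripts quantified by RT-PCR, FAM labelling, HpaI digestion and capillary electrophoresis; bidirectional fit versus DMSO.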

Transcription factor E2F1 (Homo sapiens), sequence (Q01094 whole entry, looked up): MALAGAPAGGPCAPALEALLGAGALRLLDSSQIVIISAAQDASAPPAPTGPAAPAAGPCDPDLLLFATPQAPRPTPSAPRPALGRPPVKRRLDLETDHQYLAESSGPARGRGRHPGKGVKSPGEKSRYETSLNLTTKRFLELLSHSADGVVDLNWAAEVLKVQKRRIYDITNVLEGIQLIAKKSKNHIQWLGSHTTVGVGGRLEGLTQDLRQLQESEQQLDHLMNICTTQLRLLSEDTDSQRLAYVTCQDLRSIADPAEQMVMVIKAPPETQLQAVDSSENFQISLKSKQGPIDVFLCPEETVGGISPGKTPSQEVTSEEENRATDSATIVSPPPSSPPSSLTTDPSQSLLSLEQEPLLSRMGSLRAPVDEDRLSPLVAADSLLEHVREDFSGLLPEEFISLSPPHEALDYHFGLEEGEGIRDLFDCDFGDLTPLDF
Hepatocyte nuclear factor 6 (Homo sapiens), sequence (Q9UBC0 whole entry, looked up): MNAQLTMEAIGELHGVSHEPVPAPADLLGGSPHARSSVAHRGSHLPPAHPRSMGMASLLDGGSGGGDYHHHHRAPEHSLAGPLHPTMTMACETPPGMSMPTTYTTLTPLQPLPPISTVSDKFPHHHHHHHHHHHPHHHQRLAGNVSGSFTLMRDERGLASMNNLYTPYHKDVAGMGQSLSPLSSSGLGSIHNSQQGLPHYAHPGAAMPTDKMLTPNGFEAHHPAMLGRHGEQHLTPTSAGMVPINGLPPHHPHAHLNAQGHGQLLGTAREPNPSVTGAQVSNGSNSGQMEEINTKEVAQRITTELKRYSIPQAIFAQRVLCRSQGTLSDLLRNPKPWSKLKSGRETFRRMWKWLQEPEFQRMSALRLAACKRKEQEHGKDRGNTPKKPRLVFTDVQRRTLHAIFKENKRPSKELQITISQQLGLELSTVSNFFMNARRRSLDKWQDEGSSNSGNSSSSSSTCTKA
Hepatocyte nuclear factor 3-beta (Homo sapiens), sequence (Q9Y261 whole entry, looked up): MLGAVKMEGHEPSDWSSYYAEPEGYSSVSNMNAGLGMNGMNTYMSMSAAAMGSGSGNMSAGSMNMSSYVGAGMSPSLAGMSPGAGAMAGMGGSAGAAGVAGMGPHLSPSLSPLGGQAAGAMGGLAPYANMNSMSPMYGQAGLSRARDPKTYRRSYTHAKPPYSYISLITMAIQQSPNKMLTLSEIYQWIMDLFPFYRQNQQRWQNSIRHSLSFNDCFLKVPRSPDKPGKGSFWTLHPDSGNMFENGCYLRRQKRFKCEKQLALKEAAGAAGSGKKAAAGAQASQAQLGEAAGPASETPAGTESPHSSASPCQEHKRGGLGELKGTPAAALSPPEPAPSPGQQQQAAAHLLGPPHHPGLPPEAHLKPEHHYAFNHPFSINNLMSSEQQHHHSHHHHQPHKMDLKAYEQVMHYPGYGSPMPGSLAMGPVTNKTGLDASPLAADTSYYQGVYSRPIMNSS
Heat shock factor protein 1 (Homo sapiens), sequence (Q00613 whole entry, looked up): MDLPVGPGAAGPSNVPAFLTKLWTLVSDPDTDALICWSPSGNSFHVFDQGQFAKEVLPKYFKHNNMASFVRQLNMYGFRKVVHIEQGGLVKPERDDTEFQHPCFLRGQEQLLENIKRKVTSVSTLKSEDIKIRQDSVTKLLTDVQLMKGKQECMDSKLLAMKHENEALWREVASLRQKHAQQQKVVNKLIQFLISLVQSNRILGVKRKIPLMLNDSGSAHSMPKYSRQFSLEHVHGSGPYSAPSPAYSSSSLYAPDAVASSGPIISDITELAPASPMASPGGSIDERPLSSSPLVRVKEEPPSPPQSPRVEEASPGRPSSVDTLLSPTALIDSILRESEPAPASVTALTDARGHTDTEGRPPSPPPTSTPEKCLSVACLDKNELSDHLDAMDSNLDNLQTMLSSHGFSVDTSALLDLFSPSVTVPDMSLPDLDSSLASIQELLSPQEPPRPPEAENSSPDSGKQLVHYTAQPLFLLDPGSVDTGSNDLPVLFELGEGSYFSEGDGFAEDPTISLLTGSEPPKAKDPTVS
Bile acid receptor (Homo sapiens), sequence (Q96RI1 whole entry, looked up): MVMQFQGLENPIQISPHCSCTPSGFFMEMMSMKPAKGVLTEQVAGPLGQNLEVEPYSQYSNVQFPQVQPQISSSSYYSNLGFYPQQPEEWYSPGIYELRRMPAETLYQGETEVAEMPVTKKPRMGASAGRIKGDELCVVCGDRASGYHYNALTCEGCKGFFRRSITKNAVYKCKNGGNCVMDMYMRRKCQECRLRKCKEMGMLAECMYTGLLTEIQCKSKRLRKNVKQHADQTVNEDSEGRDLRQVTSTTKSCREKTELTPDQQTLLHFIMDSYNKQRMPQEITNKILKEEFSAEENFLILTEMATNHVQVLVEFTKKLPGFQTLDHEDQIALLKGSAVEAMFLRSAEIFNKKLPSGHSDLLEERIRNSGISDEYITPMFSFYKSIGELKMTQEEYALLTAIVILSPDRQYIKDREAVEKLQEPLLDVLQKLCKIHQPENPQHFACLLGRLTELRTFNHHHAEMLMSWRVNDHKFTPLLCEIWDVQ
Hypoxia-inducible factor 1-alpha (Homo sapiens), sequence (Q16665 whole entry, looked up): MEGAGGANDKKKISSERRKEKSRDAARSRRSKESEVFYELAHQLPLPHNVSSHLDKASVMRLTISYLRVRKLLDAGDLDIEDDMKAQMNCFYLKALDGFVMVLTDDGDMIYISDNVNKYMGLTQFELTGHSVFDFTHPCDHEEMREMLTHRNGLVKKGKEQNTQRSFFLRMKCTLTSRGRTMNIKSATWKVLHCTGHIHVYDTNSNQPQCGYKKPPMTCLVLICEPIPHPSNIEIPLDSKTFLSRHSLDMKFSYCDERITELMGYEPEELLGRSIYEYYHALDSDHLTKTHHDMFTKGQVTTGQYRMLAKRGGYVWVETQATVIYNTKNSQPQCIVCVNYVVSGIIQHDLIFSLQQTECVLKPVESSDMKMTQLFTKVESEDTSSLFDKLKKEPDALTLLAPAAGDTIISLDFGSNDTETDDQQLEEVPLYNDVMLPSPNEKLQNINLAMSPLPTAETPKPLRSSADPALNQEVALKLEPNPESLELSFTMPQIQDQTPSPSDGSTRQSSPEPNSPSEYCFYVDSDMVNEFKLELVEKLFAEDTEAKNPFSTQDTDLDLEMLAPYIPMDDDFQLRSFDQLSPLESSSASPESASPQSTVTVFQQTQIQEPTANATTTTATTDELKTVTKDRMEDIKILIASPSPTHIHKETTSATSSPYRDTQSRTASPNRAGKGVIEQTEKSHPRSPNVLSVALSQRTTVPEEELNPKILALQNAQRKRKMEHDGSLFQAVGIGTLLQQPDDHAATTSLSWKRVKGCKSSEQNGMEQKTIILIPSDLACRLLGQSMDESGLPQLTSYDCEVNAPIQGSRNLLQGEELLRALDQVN

## OCC(F)(F)C(F)(F)C(F)(F)C(F)(F)C(F)(F)C(F)(F)C(F)(F)C(F)(F)CO
[1]
  outcome: inactive
[2]
  outcome: inactive
[3]
  outcome: inactive
[4]
  outcome: inactive
[5]
  outcome: inactive
[6]
  AC50: 0.163 µM (active)
[7]
  outcome: inactive
[8]
  outcome: inactive
[9]
  outcome: inactive
[10]
  outcome: inactive
[11]
  outcome: inactive
[12]
  outcome: inactive
[13]
  outcome: inactive
[14]
  outcome: inactive
[15]
  outcome: inactive
[16]
  outcome: inactive
[17]
  outcome: inactive
[18]
  outcome: inactive
[19]
  outcome: inactive
[20]
  outcome: inactive

## CC(=O)c1ccccc1N
[1]
  outcome: inactive
[2]
  outcome: inactive
[3]
  outcome: inactive
[4]
  outcome: inactive
[5]
  outcome: inactive
[6]
  outcome: inactive
[7]
  outcome: inactive
[8]
  outcome: inactive
[9]
  outcome: inactive
[10]
  outcome: inactive
[11]
  outcome: inactive
[12]
  outcome: inactive
[13]
  outcome: inactive
[14]
  outcome: inactive
[15]
  outcome: inactive
[16]
  outcome: inactive
[17]
  outcome: inactive
[18]
  outcome: inactive
[19]
  outcome: inactive
[20]
  outcome: inactive

## CSc1ccc(O)cc1C
[1]
  outcome: inactive
[2]
  outcome: inactive
[3]
  outcome: inactive
[4]
  outcome: inactive
[5]
  outcome: inactive
[6]
  AC50: 31.7 µM (active)
[7]
  outcome: inactive
[8]
  outcome: inactive
[9]
  outcome: inactive
[10]
  outcome: inactive
[11]
  outcome: inactive
[12]
  outcome: inactive
[13]
  outcome: inactive
[14]
  outcome: inactive
[15]
  outcome: inactive
[16]
  outcome: inactive
[17]
  outcome: inactive
[19]
  outcome: inactive
[20]
  outcome: inactive

## CCOC(=O)CC(=O)C(F)(F)C(F)(F)F
[1]
  outcome: inactive
[2]
  outcome: inactive
[3]
  outcome: inactive
[4]
  outcome: inactive
[5]
  outcome: inactive
[6]
  outcome: inactive
[7]
  outcome: inactive
[8]
  outcome: inactive
[9]
  outcome: inactive
[10]
  outcome: inactive
[11]
  outcome: inactive
[12]
  outcome: inactive
[13]
  outcome: inactive
[14]
  outcome: inactive
[15]
  outcome: inactive
[16]
  outcome: inactive
[17]
  outcome: inactive
[18]
  outcome: inactive
[19]
  outcome: inactive
[20]
  outcome: inactive

## Cc1cnccn1
[1]
  outcome: inactive
[2]
  outcome: inactive
[3]
  outcome: inactive
[4]
  outcome: inactive
[5]
  outcome: inactive
[6]
  outcome: inactive
[7]
  outcome: inactive
[8]
  outcome: inactive
[9]
  outcome: inactive
[10]
  outcome: inactive
[11]
  outcome: inactive
[12]
  outcome: inactive
[13]
  outcome: inactive
[14]
  outcome: inactive
[15]
  outcome: inactive
[16]
  outcome: inactive
[17]
  outcome: inactive
[18]
  outcome: inactive
[19]
  outcome: inactive
[20]
  outcome: inactive

## O=C(O)C(F)(F)C(F)(F)C(F)(F)OC(F)(F)F
[1]
  outcome: inactive
[2]
  outcome: inactive
[3]
  outcome: inactive
[4]
  outcome: inactive
[5]
  outcome: inactive
[6]
  outcome: inactive
[7]
  outcome: inactive
[8]
  outcome: inactive
[9]
  outcome: inactive
[10]
  outcome: inactive
[11]
  outcome: inactive
[12]
  outcome: inactive
[13]
  outcome: inactive
[14]
  outcome: inactive
[15]
  outcome: inactive
[16]
  outcome: inactive
[17]
  outcome: inactive
[18]
  outcome: inactive
[19]
  outcome: inactive
[20]
  outcome: inactive

## CCOC(=O)C1CC(=O)C(=C(O)C2CC2)C(=O)C1 (centres undefined)
[1]
  outcome: inactive
[2]
  outcome: inactive
[3]
  outcome: inactive
[4]
  outcome: inactive
[5]
  outcome: inactive
[6]
  outcome: inactive
[7]
  outcome: inactive
[8]
  outcome: inactive
[9]
  outcome: inactive
[10]
  outcome: inactive
[11]
  outcome: inactive
[12]
  outcome: inactive
[13]
  outcome: inactive
[14]
  outcome: inactive
[15]
  outcome: inactive
[16]
  outcome: inactive
[17]
  outcome: inactive
[18]
  outcome: inactive
[19]
  outcome: inactive
[20]
  outcome: inactive
